In the OligoGym collection one finds sensor-assay potency score (higher = more potent) data, which are given here for 38 sequences.
Further: reference of the scale not given here.

One experiment has as its target ACSL3. In words: pooled miR-30 sensor sort-seq; sequence = guide strand. The conditions noted are these: shRNA.
The sequence AATCTTTAAGCATCCATCGGGT yielded a sensor-assay potency score (higher = more potent) of -0.577. In turn, TTTAGCTTCATGGTAGATGGTT yielded a sensor-assay potency score (higher = more potent) of 0.468. TTCTTTACTAGTAATGATGTTG returned a sensor-assay potency score (higher = more potent) of 0.0529. Same read-out and setting: under ATACTGTCCAAGAATAACCTTT stands -0.208; under TTTTTCTTGTCTTGACTCGGAG, -0.445; under TTATCTAAAGTATCACATCCAG, -0.397. As to TTTTGCTTCATTTTTGTAGTAC, the sensor-assay potency score (higher = more potent) worked out at 0.298.

In the case of TTTTCTTGTCTTGACTCGGAGA, the sensor-assay potency score (higher = more potent) was -0.78.

Another experiment addresses ACSM2A. Described as above. The conditions noted are these: shRNA.
Sequence ATGATCTGTACATCATAACAGG returned a sensor-assay potency score (higher = more potent) of -1.32. The same measure, in the same setting: under TCATGGGACAGGAACTGCGAGG stands -1.14; under TTGTCTCGAAGCTTGGCTCGTT, 0.119.

The next experiment concerns the target ACSM2B. The description is as above. As to conditions: shRNA.
TTTCATTGTCTTGGAAACCATG showed a sensor-assay potency score (higher = more potent) of -1.14. In turn, TAAACTGGAAATACCCATCTTC gave a sensor-assay potency score (higher = more potent) of 0.528. TTGTCTCGAAGTTTGGTTCGTT came in with a sensor-assay potency score (higher = more potent) of 0.313.

TATCTTTCTTGGGTACTTGTAT gave a sensor-assay potency score (higher = more potent) of -0.285. TTAATGATATCATCTGCCCGTC: the sensor-assay potency score (higher = more potent) is -0.544. Still for that read-out and setting: under TTAATGTAGAGAGTGCGGCTGG stands 0.202; under TTTCTCAGACACCAGTAGCTTA, -0.818.

Regarding TTGGCTGCTGTCTTGTCGGGAT, the sensor-assay potency score (higher = more potent) was -0.364.

The sequence TTGGGTACTTGTATGGGGCTGT yielded a sensor-assay potency score (higher = more potent) of 0.442. The same measure, in the same setting: the value for TGACTTCACATGCTGCTGCAGC was -0.423; that for TAACCTGTACATCATAACAGGA was -0.501; that for TCCTGCTGTAGCAACATCCGGT was -0.567. Sequence TTGGTTCGTTGAATTTTCCCTG came in with a sensor-assay potency score (higher = more potent) of 0.266. The same measure, in the same setting: the value for TTGATTTTCATTGTCTTGGAAA was -0.899. Still for that read-out and setting: the value for ATAACCTGTACATCATAACAGG was -1.03.

A further experiment deals with ACSM5. The description is as above. As to conditions: shRNA.
Take TAACTTTGGCATCAACTCGGGG: the sensor-assay potency score (higher = more potent) was -0.74. Sequence TTGATCTCTGCTCCTGTGCCAT returned a sensor-assay potency score (higher = more potent) of -0.903. As for TCCACTTGATCTCTGCTCCTGT, the sensor-assay potency score (higher = more potent) was -0.0695.

In the case of TTGAAGAAACAGAAGGGCCGAG, the sensor-assay potency score (higher = more potent) was -0.0546.

Turning to TTTGACATCTTTAGGGTCGAAG, the sensor-assay potency score (higher = more potent) was -1.09. The same measure, in the same setting: under TTGAAGAATTGATCACATCGTC stands 0.691; under TTGATCACATCGTCGTTTCTTC, 0.51. Consider TACTCCTTTGGATCTTTCCAGA, for which the sensor-assay potency score (higher = more potent) was -1.3.

On to ATAACTTTGGCATCAACTCGGG, for which the sensor-assay potency score (higher = more potent) was -0.475. As to AGAATTGATCACATCGTCGTTT, the sensor-assay potency score (higher = more potent) is -0.999.

In turn, TACAGCTCCACACCAGTCTGGT gave a sensor-assay potency score (higher = more potent) of -0.482. The same measure, in the same setting: under TGACTTCGCAATTTACTCCTTT stands -0.271.
